Among the data in the supplement of paper PMC8007513 are growth yield values, retold here.

In the assay the test system is Trichoderma virens ATCC 9645. In words: growth yield (OD600) with compound + IPBC relative to untreated control; higher = less growth inhibition. The settings on record: compound concentration: 100 uM, IPBC concentration: 200 ng/ml. The essentials: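 Trichoderma virens ATCC 9645 spores from 7-day potato dextrose agar plates were suspended in potato dextrose broth at 15,000 spores ml^−1. Aliquots of 100 μl with library compounds at 100 μM final, with or without a co-applied biocide at 200 ng ml^−1, were grown in 96-well plates at 30 °C. OD600 was read at 40 h and 72 h on a BioTek EL800. Growth is expressed relative to the control without either agent, as means of duplicate screens.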

Counter-ions that a name gives are not always drawn. ± gives the standard error. Hit rate of the full screen: of about 1,300 compounds, about 130 (10%) showed an effect of 50% or more. This is one part of a sample in which strong results are shown more often than they occur.

`C=CCN1CC[C@]23c4c5ccc(O)c4O[C@H]2C(=O)CC[C@@]3(O)[C@H]1C5` [Naloxone hydrochloride] + CCCCNC(=O)OCC#CI [3-iodo-2-propynyl butylcarbamate (IPBC)]: the growth yield runs as follows: (40 h) 98.2 ± 3.5%; (72 h) 101 ± 3.5%.
Regarding `CC[N+](C)(CC)CCOC(=O)C1c2ccccc2Oc2ccccc21` [Methantheline bromide] + CCCCNC(=O)OCC#CI [3-iodo-2-propynyl butylcarbamate (IPBC)], the growth yield turned out to be 82 ± 1.9% (40 h) and 88.5 ± 2.1% (72 h).
Taken in the same sequence, the figures for `O=c1[nH]c2ccccc2n1C1CCN(CCCC(c2ccc(F)cc2)c2ccc(F)cc2)CC1` [Pimozide] + CCCCNC(=O)OCC#CI [3-iodo-2-propynyl butylcarbamate (IPBC)] were 111 ± 8.3% and 136 ± 2.7%.
As for `Fc1ccc(C(OCCN2CCN(CCCc3ccccc3)CC2)c2ccc(F)cc2)cc1` + CCCCNC(=O)OCC#CI [3-iodo-2-propynyl butylcarbamate (IPBC)], the growth yield by setting is: (40 h) 13.3 ± 4.8%; (72 h) 65.3 ± 6.4%.
Taken in the same sequence, the figures for `Clc1ccc(C(OCCN2CCCCC2)c2ccccc2)cc1` (stereo not given) [Cloperastine hydrochloride] + CCCCNC(=O)OCC#CI [3-iodo-2-propynyl butylcarbamate (IPBC)] were 78.6 ± 0.79% and 95.1 ± 2%.
The like results for `COc1cc(NS(=O)(=O)c2ccc(N)cc2)nc(OC)n1` [Sulfadimethoxine] + CCCCNC(=O)OCC#CI [3-iodo-2-propynyl butylcarbamate (IPBC)] were, in that order, 116.3 ± 0.95% and 114 ± 1.6%.
The like results for `C[C@]12CC[C@H]3[C@@H](CCC4=CC(=O)CC[C@@H]43)[C@@H]1CC[C@@H]2O` [Nandrolone] + CCCCNC(=O)OCC#CI [3-iodo-2-propynyl butylcarbamate (IPBC)] were, in that order, 61.2 ± 3.3% and 83.7 ± 4.8%.
`COc1cccc(OC)c1C(=O)N[C@@H]1C(=O)N2[C@@H]1SC(C)(C)[C@@H]2C(=O)O` [Methicillin sodium] + CCCCNC(=O)OCC#CI [3-iodo-2-propynyl butylcarbamate (IPBC)]: the growth yield by setting is: (40 h) 89.3%; (72 h) 90.7 ± 2%.
Taken in the same sequence, the figures for `COc1ccccc1O` [Guaiacol] + CCCCNC(=O)OCC#CI [3-iodo-2-propynyl butylcarbamate (IPBC)] were 94.7 ± 1.6% and 98 ± 1.5%.
The like results for `Nc1ccc(C(=O)O)c(O)c1` [4-aminosalicylic acid] + CCCCNC(=O)OCC#CI [3-iodo-2-propynyl butylcarbamate (IPBC)] were, in that order, 87.36 ± 0.32% and 94.18 ± 0.42%.
The like results for `CC(=O)Oc1ccccc1C(=O)O` [Acetylsalicylic acid] + CCCCNC(=O)OCC#CI [3-iodo-2-propynyl butylcarbamate (IPBC)] were, in that order, 107 ± 4.9% and 104 ± 5.5%.
Turning to `COc1ccc(C(=O)CC(=O)c2ccc(C(C)(C)C)cc2)cc1` [Avobenzone] + CCCCNC(=O)OCC#CI [3-iodo-2-propynyl butylcarbamate (IPBC)], the growth yield stood at 67.83 ± 0.16% (40 h) and 71.84 ± 0.1% (72 h).
On to `COc1ccc(C(=O)c2ccccc2O)c(O)c1` [Dioxybenzone] + CCCCNC(=O)OCC#CI [3-iodo-2-propynyl butylcarbamate (IPBC)], for which the growth yield is, setting by setting: (40 h) 23.67 ± 0.16%; (72 h) 48.35 ± 0.1%.
Taken in the same sequence, the figures for `COc1ccc(C(=O)c2ccccc2)c(O)c1` [Oxybenzone] + CCCCNC(=O)OCC#CI [3-iodo-2-propynyl butylcarbamate (IPBC)] were 45.3 ± 4.9% and 71.1 ± 6.1%.
Taken in the same sequence, the figures for `CC(N)C12CC3CC(CC(C3)C1)C2` (stereo not given) [Rimantadine Hydrochloride] + CCCCNC(=O)OCC#CI [3-iodo-2-propynyl butylcarbamate (IPBC)] were 82.76 ± 0.16% and 89.04 ± 0.1%.
Taken in the same sequence, the figures for `C=C1CC[C@@]2(O)[C@H]3Cc4ccc(O)c5c4[C@@]2(CCN3CC2CC2)[C@H]1O5` [Nalmefene hydrochloride] + CCCCNC(=O)OCC#CI [3-iodo-2-propynyl butylcarbamate (IPBC)] were 104 ± 15% and 103 ± 8.3%.
With `C[C@H](Cc1cc2c(c(C(N)=O)c1)N(CCCO)CC2)NCCOc1ccccc1OCC(F)(F)F` [Silodosin] + CCCCNC(=O)OCC#CI [3-iodo-2-propynyl butylcarbamate (IPBC)], the growth yield reads like this: (40 h) 87 ± 1.3%; (72 h) 92.6 ± 0.94%.
The like results for `CC[C@]12CCCN3CCc4c(n(c5ccccc45)[C@@](O)(C(=O)OC)C1)[C@@H]32` [Vincamine] + CCCCNC(=O)OCC#CI [3-iodo-2-propynyl butylcarbamate (IPBC)] were, in that order, 86.2 ± 1.4% and 91 ± 1.7%.
Taken in the same sequence, the figures for `O=C(O)c1cc(-c2ccc(F)cc2F)ccc1O` [Diflunisal] + CCCCNC(=O)OCC#CI [3-iodo-2-propynyl butylcarbamate (IPBC)] were 57.8 ± 1.6% and 80.65 ± 0.32%.
Taken in the same sequence, the figures for `CN(C)[C@@H]1C(O)=C(C(N)=O)C(=O)[C@@]2(O)C(O)=C3C(=O)c4c(O)ccc(Cl)c4[C@@](C)(O)[C@H]3C[C@@H]12` [Chlortetracycline hydrochloride] + CCCCNC(=O)OCC#CI [3-iodo-2-propynyl butylcarbamate (IPBC)] were 77.2 ± 0.64% and 84.3 ± 2.1%.
In the case of `C[N+]1(C)CCOC(O)(c2ccc(-c3ccc(C4(O)C[N+](C)(C)CCO4)cc3)cc2)C1` (stereo not given) [Hemicholinium bromide] + CCCCNC(=O)OCC#CI [3-iodo-2-propynyl butylcarbamate (IPBC)], the growth yield (40 h) is 19.1 ± 0.64% and the growth yield (72 h) worked out at 69.4 ± 1.5%.
Taken in the same sequence, the figures for `CC(=O)S[C@@H]1CC2=CC(=O)CC[C@]2(C)[C@H]2CC[C@@]3(C)[C@@H](CC[C@@]34CCC(=O)O4)[C@H]12` [Spironolactone] + CCCCNC(=O)OCC#CI [3-iodo-2-propynyl butylcarbamate (IPBC)] were 85.3 ± 9.1% and 91.1 ± 7%.
Taken in the same sequence, the figures for `CN(C)CCc1c[nH]c2ccc(C[C@H]3COC(=O)N3)cc12` [Zolmitriptan] + CCCCNC(=O)OCC#CI [3-iodo-2-propynyl butylcarbamate (IPBC)] were 93.2 ± 4% and 96.3 ± 4%.
Taken in the same sequence, the figures for `C=C(C)[C@@H]1[C@H]2OC(=O)[C@@H]1[C@]1(O)C[C@H]3O[C@]34C(=O)O[C@H]2[C@]14C` [Picrotoxinin] + CCCCNC(=O)OCC#CI [3-iodo-2-propynyl butylcarbamate (IPBC)] were 96.3 ± 11% and 97.1 ± 8.2%.
For the molecule `CN1CCC(=C2c3ccccc3CCc3cccnc32)CC1` [Azatadine maleate] + CCCCNC(=O)OCC#CI [3-iodo-2-propynyl butylcarbamate (IPBC)], the growth yield by setting is: (40 h) 99.6 ± 2.4%; (72 h) 97.43 ± 0.94%.
The like results for `CCOC(=O)N1CCC(=C2c3ccc(Cl)cc3CCc3cccnc32)CC1` [Loratadine] + CCCCNC(=O)OCC#CI [3-iodo-2-propynyl butylcarbamate (IPBC)] were, in that order, 17.3 ± 4% and 58.7 ± 2.5%.
The like results for `Clc1ccc2c(c1)CCc1cccnc1C2=C1CCNCC1` [Desloratadine] + CCCCNC(=O)OCC#CI [3-iodo-2-propynyl butylcarbamate (IPBC)] were, in that order, 56.2 ± 0.64% and 89.7 ± 1.4%.
For `Nc1nc(=O)n([C@@H]2CS[C@H](CO)O2)cc1F` [(-)-Emtricitabine] + CCCCNC(=O)OCC#CI [3-iodo-2-propynyl butylcarbamate (IPBC)], the growth yield by setting is: (40 h) 81.33 ± 0.64%; (72 h) 87.5 ± 1.1%.
Take `CC(=O)[C@@]1(O)CC[C@H]2[C@@H]3C[C@H](C)C4=CC(=O)C=C[C@]4(C)[C@@]3(F)[C@@H](O)C[C@@]21C` [Fluorometholone] + CCCCNC(=O)OCC#CI [3-iodo-2-propynyl butylcarbamate (IPBC)]: the growth yield was 91.3 ± 9.1% (40 h) and 88.7 ± 5% (72 h).
Taken in the same sequence, the figures for `CC(=O)NS(=O)(=O)c1ccc(N)cc1` [Sulfacetamide sodic hydrate] + CCCCNC(=O)OCC#CI [3-iodo-2-propynyl butylcarbamate (IPBC)] were 91.5 ± 1.3% and 93.7 ± 0.94%.
Taken in the same sequence, the figures for `Cc1cc(NS(=O)(=O)c2ccc(N)cc2)no1` [Sulfamethoxazole] + CCCCNC(=O)OCC#CI [3-iodo-2-propynyl butylcarbamate (IPBC)] were 45.6 ± 1.1% and 80 ± 1.6%.
Taken in the same sequence, the figures for `Cc1noc(NS(=O)(=O)c2ccc(N)cc2)c1C` [Sulfisoxazole] + CCCCNC(=O)OCC#CI [3-iodo-2-propynyl butylcarbamate (IPBC)] were 77.7 ± 2.7% and 91.1 ± 1.4%.
As for `Cc1cc(C)nc(NS(=O)(=O)c2ccc(N)cc2)n1` [Sulfamethazine sodium salt] + CCCCNC(=O)OCC#CI [3-iodo-2-propynyl butylcarbamate (IPBC)], the growth yield (40 h) worked out at 100 ± 14% and the growth yield (72 h) stood at 98.5 ± 9.1%.
The like results for `CC1CS(=O)(=O)CCN1/N=C/c1ccc([N+](=O)[O-])o1` (stereo not given) [Nifurtimox] + CCCCNC(=O)OCC#CI [3-iodo-2-propynyl butylcarbamate (IPBC)] were, in that order, 91.5 ± 12% and 91.9 ± 6.9%.
The like results for `C[C@H](CS)C(=O)N1CCC[C@H]1C(=O)O` [Captopril] + CCCCNC(=O)OCC#CI [3-iodo-2-propynyl butylcarbamate (IPBC)] were, in that order, 90.1 ± 1.1% and 90.1 ± 1.1%.
The like results for `C1CCC(C(CC2CCCCN2)C2CCCCC2)CC1` (stereo not given) [Perhexiline maleate] + CCCCNC(=O)OCC#CI [3-iodo-2-propynyl butylcarbamate (IPBC)] were, in that order, 40.981 ± 7.1e-15% and 85.27 ± 0.32%.
Turning to `CN1C(C(=O)Nc2ccccn2)=C(O)c2sccc2S1(=O)=O` [Tenoxicam] + CCCCNC(=O)OCC#CI [3-iodo-2-propynyl butylcarbamate (IPBC)], the growth yield reads like this: (40 h) 83.1 ± 2.1%; (72 h) 94.08 ± 0.1%.
The like results for `CCCCC1(COC(=O)CCC(=O)O)C(=O)N(c2ccccc2)N(c2ccccc2)C1=O` [Suxibuzone] + CCCCNC(=O)OCC#CI [3-iodo-2-propynyl butylcarbamate (IPBC)] were, in that order, 89.4 ± 2.7% and 92.71 ± 0.84%.
For `Cc1cccc(C)c1NC(=O)C1CCCCN1C` (stereo not given) [Mepivacaine hydrochloride] + CCCCNC(=O)OCC#CI [3-iodo-2-propynyl butylcarbamate (IPBC)], the growth yield runs as follows: (40 h) 91.3 ± 3.3%; (72 h) 96.3 ± 4%.
Taken in the same sequence, the figures for `CCCCC[C@H](O)/C=C/[C@@H]1[C@@H](C/C=C\CCCC(=O)O)[C@@H](O)C[C@H]1O` [Dinoprost trometamol] + CCCCNC(=O)OCC#CI [3-iodo-2-propynyl butylcarbamate (IPBC)] were 83.1 ± 1.1% and 94.08 ± 0.52%.
